High-throughput results: PubChem, National Center for Advancing Translational Sciences (NCATS)
This is a sample that favours compounds with a hit; in the whole collection about 7.8% have one here.
MARV entry inh = qHTS for inhibitors of binding or entry into cells for Marburg Virus | Marburg virus pseudotyped entry inhibition, cell reporter | Potency, µM (highest dose often 37.8 µM), without a hit: top-dose activity change, negative = inhibition, actives largely listed as inhibitors | 300,000 compounds, 1.8% hits; calls by dose curve; tested in HEK293 cells; also: potency is read from the fitted curve at half-maximal effect
HCMV antiviral = qHTS Assay for inhibitors of the human cytomegalovirus (HCMV). HFF cells, HCMV-luciferase reporter, 72 h; stronger effect = lower value. activity change, negative = inhibition, % at 57.5 µM. 410,000 compounds, 4.5% hits; in the data active = activity change below about -60%; inconclusive = no clear call, values can overlap the other calls; inactive = above about -39%
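Inhibition of viral replication was scored as loss of reporter luminescence in HFFs infected with HCMV-luciferase (MOI 1 PFU/cell) for 72 h; compounds tested at 2 doses, normalized to buffer and Salinomycin controls.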
Vaccinia mCherry = qHTS for Stage-Specific Inhibitors of Vaccinia Orthopoxvirus: mCherry Reporter Primary qHTS. Vaccinia virus mCherry reporter infection, fluorescence. Potency, µM (titrated, usually from 36.5 µM), inactives show top-dose activity change, negative = inhibition, hits mostly inhibitors. 310,000 compounds, 0.63% hits; calls by dose curve; tested in A549 cells; also: potency is read from the fitted curve at half-maximal effect; nearly all actives have a fitted effect of over 35% in size
HCV inh = qHTS Assay for Inhibitors of Hepatitis C Virus (HCV). Huh7.5.1 HCVcc-Cre infection, luciferase reporter, 44 h. 340,000 compounds, 3.4% hits. Potency, µM (series often up to 41.8 µM), for the others: top-dose activity change, negative = inhibition, hits mostly inhibitors. AID 651820, 2012; active = well fitted inhibition curve with a large enough effect; inconclusive = small, poorly fitted or top-dose-only effect, or another doubt; inactive = no such curve, though single readings can be large or run the other way; also: potency is read from the fitted curve at half-maximal effect
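HCVcc-Cre virus at an moi near 0.5 was added right after compound to cells cultured 4 h from seeding (1,000 cells/well). Luciferase activity was determined 44 h later, 15 min after substrate addition at RT.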
Lassa entry inh = qHTS for Inhibitors of binding or entry into cells for Lassa Virus | Lassa virus pseudotype entry inhibition, cell reporter | Potency, µM (doses to about 37.9 µM), for inactives: top-dose activity change, negative = inhibition, hits mostly inhibitors | 300,000 compounds, 1.2% hits | AID 540256, 2011; calls by dose curve; tested in HEK293 cells; also: potency is read from the fitted curve at half-maximal effect; nearly all actives have a fitted effect of over 50% in size
VACV Venus inh = qHTS for Stage-Specific Inhibitors of Vaccinia Orthopoxvirus: Venus Reporter Primary qHTS; Vaccinia virus Venus reporter expression, fluorescence; Potency, µM (titrated, usually from 36.5 µM), for the others: at the highest dose activity change, negative = inhibition, usual class: inhibitors; 330,000 compounds, 0.46% hits; calls by dose curve; tested in A549 cells; also: potency is read from the fitted curve at half-maximal effect; nearly all actives have a fitted effect of over 30% in size
The depositor's hits bear a star; i = inactive; ? = inconclusive; . = no result given; [ ] = another dose, or the depositor's remark. % is scaled to controls: 0 for no effect and ±100 for the full control effect.

SMILES	MARV entry inh	HCMV antiviral	Vaccinia mCherry	HCV inh	Lassa entry inh	VACV Venus inh
CCOc1ccc(Nc2oc(-c3ccc(COc4ccccc4C)o3)nc2C#N)cc1	3%[46.1 µM]	-71*	-27%	.	3%[46.1 µM]	-18%
COC(=O)C1=C(C)N(CC(C)C)C(=O)/C1=C\c1cccs1	-5%	-32	-14%[1.46 µM]	16µM*	-1%	-15%
NC(=S)N/N=C/c1c[nH]c2ccc(OCc3ccccc3)cc12	.	.	.	13µM*	.	.
C/C(=N\NC(=S)NCc1ccccc1)c1ccc(C(C)(C)C)cc1	?	17	-28%	-21%	0.46µM*	-29%
Cc1cc(Oc2cccc3c2S(=O)(=O)N([C@H](C)c2ccccc2)C[C@@H](COCc2ccccc2)O3)cc(C)c1C	.	-93*	.	.	.	.
COC(=O)Cc1ccc(NC(=O)c2ccc(C(C)(C)C)cc2)cc1	?	-93*	.	2.5µM*	6.5µM*	.
S=c1[nH]nc(C2CCCCC2)n1/N=C/c1ccccc1	.	8	.	1%	.	.
CN1CCC(OC(c2ccccc2)c2ccc(Cl)cc2)C1 (stereo not drawn)	7.1µM*	-38	-17%	?	?	-15%
Cc1c(C(=O)N(C)c2ccccc2)sc2nc(-c3ccc(F)cc3)cn12	.	-26	-24%	.	-8%[46.1 µM]	-24%
O=C1NC(=S)SC1=Cc1cccs1	12%[46.1 µM]	21	-11%	10%	4%[46.1 µM]	7%
CCOc1cccc(/C=C/c2ccc3cccc(O)c3n2)c1OC	?	-93*	?	?	?	-15%
Cc1ccc(-c2c[n+](CC(=O)N3c4ccccc4Sc4ccccc43)c3n2CCC3)cc1	-12%	-87*	-7%	7%	-19%	-26%
CC1=C[C@@H](C)O[C@@]2(C1)C(=O)Nc1cccc(Br)c12	1%[14.2 µM]	.	.	.	?	.
CCCCC(=O)Nc1nnc(SCc2cc(=O)n3cc(C)ccc3n2)s1	.	-29	i	.	19%[46.1 µM]	2%
COc1ccccc1Nc1nc(N)nc(CN2CCN(Cc3ccccc3)CC2)n1	?	22	.	6%	2%	.
COC(=O)c1ccc(/C=N/Nc2nc(-c3ccc(C)cc3)cs2)cc1	?	.	13µM*	22%	6%	?
COc1ccc(N2C(N)=NC(N)=NC2(C)C)cc1	?	?	?	-19%	?	11µM*
COc1cc(OC)c(C2Oc3nc(SC)nnc3-c3ccccc3N2C(C)=O)cc1OC (stereo not drawn)	5%	12	7%	-1%	.	11%
Fc1ccc(-c2cc3nc(-c4ccccc4)cc(N4CCN(CCN5CCOCC5)CC4)n3n2)cc1	?	-71*	-26%	10µM*	-13%	-13%
COc1ccccc1OCC(=O)OCC(=O)Nc1ncc(Cl)cc1Cl	-17%[46.1 µM]	-3	.	1%	-4%	1%
CC(=O)c1ccc(NC(=O)CN2C(=O)CCc3ccccc32)cc1	.	3	-3%	.	?	-5%
CC(OC(=O)c1c2c(nc3ccccc13)/C(=C\c1ccc3c(c1)OCO3)CCC2)C(=O)Nc1ccc(S(N)(=O)=O)cc1 (stereo not drawn)	?	.	-17%	?	?	134%
CCc1ccc(NC(=S)Nc2cccc3cnccc23)cc1	?	-12	-13%	10µM*	?	-1%
CC(C)(C)c1ccc(CN(Cc2ccccc2)C(c2ccccn2)c2nnnn2C(C)(C)C)cc1 (stereo not drawn)	?	-29	-14%	10µM*	5.6µM*	-7%
COC(=O)c1ccc(OC)c(Cn2c(=O)n(-c3ccc(C)cc3)c(=O)c3c2cnn3C)c1	16%[46.1 µM]	19	-18%	.	-15%[46.1 µM]	-18%
SMILES	MARV entry inh	HCMV antiviral	Vaccinia mCherry	HCV inh	Lassa entry inh	VACV Venus inh
NC(N)=N/N=C/c1ccc(OCc2ccccc2)c(OCc2ccccc2)c1	?	-103*	?	?	?	-15%
C=CCn1c(N)c(C(=O)Nc2ccc(C)cc2)sc1=S	-3%	-91*	?	-9%	.	-6%
CCCCOc1ccccc1-c1ccccc1CN1[C@@H](C(C)C)COCCS1(=O)=O	.	-32	-2%	?	.	-24%
COc1cc(CNCc2ccccn2)ccc1OCC(=O)NC1CCCCC1	-5%	-19	-22%	10%	-9%	-13%
COc1ccccc1CC(=O)N1CCN(c2ccccn2)CC1	5%	-73*	.	-6%	0%	?
Cc1cccc(NC(=O)CSc2nc3c([nH]c4ccccc43)c(=O)n2C)c1C	.	49	-2%	.	-25%[46.1 µM]	-1%
COc1cc2c(cc1NC(=O)C(C)NCc1ccccc1)oc1ccccc12 (stereo not drawn)	?	-7	-16%	?	20%	-24%
CC(C)C(=O)N1CCN(c2ccccc2NC(=O)c2ccc(C#N)cc2F)CC1	?	24	0%	6%	-2%	-2%
CC(C)(CO)Nc1nc(N2CCCC2)nc(N2CCCC2)n1	?	5	.	?	0%	.
COc1ccc(CN(C)C(=O)c2ccc(OCC(=O)Nc3cccc(C(F)(F)F)c3)c(OC)c2)cc1	.	-62*	?	.	.	?
COc1ccc(/C=N/NC(=O)c2ccco2)cc1Cn1nc(C)cc1C	-16%	39	i	2%	10%	-4%
CCCCOc1ccccc1C1CC(=O)Nc2cc(C)c(C)cc21 (stereo not drawn)	.	-27	?	.	-17%[46.1 µM]	?
COc1ccc(NC(C)=O)cc1NC(=O)c1cccn(Cc2ccccc2)c1=O	.	1	-14%	.	12%[46.1 µM]	-8%
CCn1c(NC(=O)c2cccc(Cn3cc(Cl)cn3)c2)nc2ccccc21	.	-68*	?	14µM*	.	-28%
O=S(=O)(Nc1ccc(N2CCCCC2)cc1)c1ccc(F)cc1	.	-61*	.	-21%	.	.
N#CC1=C(N)Oc2cc(N)ccc2C1c1cccc(Br)c1 (stereo not drawn)	.	-75*	.	-13%	.	.
Cc1ccc(C(=O)Nc2ccc3c(c2)OCCO3)c(C)c1	1.3µM*	?	i	-16%	?	10%
CCOc1ccc(N(C(=O)CNC(=O)c2ccco2)C(C(=O)NC2CCCC2)c2ccncc2)cc1 (stereo not drawn)	-18%[46.1 µM]	-11	i	5%	18%[46.1 µM]	-5%
O=C(NCc1cccnc1)Nc1cccc(NC(=O)NCc2cccnc2)c1	2%	11	.	-2%	-1%	.
Oc1c(Cl)cc(Cl)cc1/C=N/NC(=S)NC1CC2C=CC1C2 (stereo not drawn)	?	-68*	?	?	?	?
CCC1(CC)C(=O)NC(=O)NC1=NCCc1ccc(O)cc1	11%	-68*	.	-9%	4%	1%
Cc1ccc(-c2nc(CSCC(=O)N3CCCC3)c(C)o2)cc1	-2%	?	.	?	1%	.
COc1ccc(NC(=O)C2CCCN(S(=O)(=O)c3ccc(F)cc3)C2)cc1 (stereo not drawn)	-8%[46.1 µM]	17	-3%	.	-21%[46.1 µM]	-10%
CC(=O)c1cccc(NC(=O)CSc2nc3c(=O)n(C)c(=O)n(C)c3n2C)c1	.	50	-9%	.	-17%[46.1 µM]	-6%
